TEAD-YAP inh = TEAD-YAP interaction inhibition | HEK-TIYL cells, TEAD-Gal4/YAP UAS-luciferase luminescence | inhibition, % at 9.12 µM | actives 1.4% (n = 640,000) | AID 1259422; in the data active = inhibition above about 32%
MITF primary = blocks human microphthalmia-associated transcription factor; O75030; AlphaScreen MITF homodimerization, bead proximity signal; inhibition, % at 2.6 µM; actives 0.91% (n = 650,000); in the data active = inhibition above about 50%
FBW7 act = activators of human E3 ligase FBW7 | actives 0.13% (n = 650,000) | AlphaScreen FBW7–phospho-cyclin E peptide binding, activator screen | normalized activity (activation), % at 26.1 µM | Q969H0; in the data active = normalized activity above about 1.9%;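 note: purified mutant Fbw7 with reduced substrate affinity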
Target sequence (Q969H0 whole entry, looked up): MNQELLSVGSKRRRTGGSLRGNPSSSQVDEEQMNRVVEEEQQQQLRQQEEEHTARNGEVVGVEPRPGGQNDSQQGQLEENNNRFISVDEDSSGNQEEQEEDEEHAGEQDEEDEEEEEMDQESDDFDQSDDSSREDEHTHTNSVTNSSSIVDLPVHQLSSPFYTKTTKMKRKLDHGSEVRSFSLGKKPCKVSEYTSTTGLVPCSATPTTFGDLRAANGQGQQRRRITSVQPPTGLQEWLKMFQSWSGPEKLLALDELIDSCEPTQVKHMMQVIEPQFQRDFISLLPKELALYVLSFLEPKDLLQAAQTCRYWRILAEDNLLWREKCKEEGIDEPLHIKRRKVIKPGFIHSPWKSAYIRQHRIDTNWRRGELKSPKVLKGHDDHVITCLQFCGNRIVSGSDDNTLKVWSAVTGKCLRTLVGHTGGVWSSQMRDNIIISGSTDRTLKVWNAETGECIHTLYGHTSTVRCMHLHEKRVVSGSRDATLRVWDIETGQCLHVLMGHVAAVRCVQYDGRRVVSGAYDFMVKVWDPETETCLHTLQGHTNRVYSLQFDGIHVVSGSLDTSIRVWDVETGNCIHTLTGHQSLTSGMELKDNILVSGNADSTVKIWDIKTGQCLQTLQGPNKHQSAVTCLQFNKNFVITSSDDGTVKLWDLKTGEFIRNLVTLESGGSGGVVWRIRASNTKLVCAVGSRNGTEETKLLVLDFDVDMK
GPR151 ag = activates the human receptor GPR151. actives 1% (n = 650,000). Q8TDV0. AID 1508602. activation, % at 11.2 µM. PathHunter beta-arrestin GPR151 cells, luminescence; in the data active = activation above about 4.9%
Each line names hits and unclear results; the compound was inactive in the other large screens; ! = not confirmed by another sample. Compounds with a hit are over-represented: about 3.5% of the library has one in this group of screens.

Brc1cccc(OCCOCCn2ccnc2)c1	none
O=C(O)CC(C(=O)O)N1C(=O)/C(=C\C(Cl)=C/c2ccc([N+](=O)[O-])cc2)SC1=S (stereo not drawn)	none
O=C(NCc1cccc(C(F)(F)F)c1)c1ccnc(-c2ccc(C(=O)NC3CC3)cc2)c1	none
Cc1cccc(OCc2nc3ccc(-c4ccnc(N)n4)cc3[nH]2)c1	TEAD-YAP inh 57
FC(F)(F)c1cccc(CNc2nc(NCc3cccnc3)nc3c2ncn3-c2ccccc2)c1	TEAD-YAP inh 48
Cc1cc(C(=O)COC(=O)c2ccc(O)cc2O)c(C)n1-c1ccccc1	TEAD-YAP inh 63.9
COc1cc(NC(=O)CSC2=C(C#N)C(c3ccccc3)C(C(=O)Nc3ccccc3)=C(C)N2)c(OC)cc1Cl (stereo not drawn)	none
CCCCCC(=O)Oc1ccc(-c2cnc3ccccc3n2)cc1	none
Cc1cc(C)c(S(=O)(=O)NCc2ccncc2)c(C)c1	TEAD-YAP inh 45.8
O=[N+]([O-])c1ccc(Oc2ccc(S(=O)(=O)Nc3ccc4c(c3)OCCO4)cc2)cc1	TEAD-YAP inh 43.4
O=C(O)CCCN1C(=O)/C(=C\c2ccc(O)cc2)SC1=S	TEAD-YAP inh 66
COC(=O)c1cccc(Nc2ccc(S(=O)(=O)NC(C)C)cc2[N+](=O)[O-])c1	none
CC(C)C(NC(=O)c1ccccc1NC(=O)c1ccccc1)C(=O)N1CCCCC1 (stereo not drawn)	none
O=C(c1ccc(N2CCCCC2)c([N+](=O)[O-])c1)N1CCOCC1	none
COc1ccc2cc(Br)ccc2c1CC(=O)Nc1nc(C)cs1	TEAD-YAP inh 38
CSc1nnc2c(n1)OC(c1ccco1)N(C(=O)c1ccccc1)c1ccccc1-2 (stereo not drawn)	TEAD-YAP inh 52.8
CCCOc1cccc(C(=O)Nc2ccc3nn(-c4cccc(Cl)c4)nc3c2)c1	none
COc1ccc(CCNc2nc(N3CCN(Cc4ccc5c(c4)OCO5)CC3)nc3nc[nH]c23)cc1	none
CC(=O)Nc1ccc(Nc2nc(-c3ccccc3)nc3c2ncn3-c2ccsc2)cc1	TEAD-YAP inh 37
CCOC(=O)C1=C(C)N=c2s/c(=C\c3ccc(-c4cccc([N+](=O)[O-])c4)o3)c(=O)n2C1c1ccc(Cl)cc1 (stereo not drawn)	none
CCN(C(=O)Cn1ncc2c1-c1cc(C)ccc1OC2)c1ccccc1F	none
Cc1onc(-c2ccccc2Cl)c1-c1nc(-c2cccnc2)no1	TEAD-YAP inh 58
CCCc1ccc(OCC(=O)Nc2nccs2)cc1	TEAD-YAP inh 81
CCOC(=O)c1cccc(C(=O)Nc2ccc([N+](=O)[O-])cc2[N+](=O)[O-])n1	none
O=C(N/N=C/c1ccccc1Cl)c1cccs1	none
CN(Cc1ccc(-n2cccn2)cc1)C(=O)CCc1nnc(CCC2CCCCC2)o1	none
COc1ccccc1CNC(=O)c1cc2c(=O)[nH]c3ccccc3c2n1C	FBW7 act 4.8
O=S1(=O)c2cccc3cccc(c23)N1CCOc1ccc(Cl)cc1	none
COC(=O)c1cc(-c2ccc3c(c2)OCO3)no1	none
COc1cc(Cl)cc(/C=N/NC(=O)c2cccc(F)c2)c1O	TEAD-YAP inh 70
Cc1ccc2oc(-c3ccc(N)cc3)nc2c1	TEAD-YAP inh 69
COCCN1C(=O)CS/C1=C(/C#N)C(=O)NCCc1ccccc1	none
CNC[C@H](O)c1ccc(O)c(O)c1	MITF primary 56.2!
COc1ccc(/C(C)=N/NC(=O)c2ccccc2)cc1OC	none
COc1ccc(/C=C2\SC(=O)N(CCC(=O)O)C2=O)c(OC)c1	TEAD-YAP inh 63.9
Cc1ccc(-c2c(Nc3ccccc3C)c(=O)c2=O)cc1	TEAD-YAP inh 49
COCCNC(=O)c1cc(S(=O)(=O)N2CCC(C)CC2)ccc1F	none
COc1ccc(C(=O)Nc2ccccc2C(=O)NCCCC(=O)O)cc1	FBW7 act 2.0
CCCNc1cc(-c2c(C)nn(C)c2C)nc(N)n1	TEAD-YAP inh 39.9
Nc1nonc1-c1nc2ccccc2n1Cc1cccc(I)c1	none
c1ccc(-c2cn3c(ccc4ccccc43)n2)cc1	TEAD-YAP inh 84.7
CS(=O)(=O)Nc1ccc(-c2cnc3cccc(Nc4cncnc4)c3c2)cc1	none
O=[N+]([O-])c1cc(CN2CCCCC2)c(O)c2ncccc12	MITF primary 73
CC(=O)Nc1nc(-c2ccc(Cl)cc2Cl)cs1	TEAD-YAP inh 50.0
Cc1cnc(Nc2ncccn2)nc1NCc1cccc(C(F)(F)F)c1	none
Clc1nc(NCc2nc3ccccc3[nH]2)c2ncn(-c3ccccc3)c2n1	none

From PubChem
